“And” between values parts separate entries of the source, which are not always exact repeats. Identical values can stand only once. In all, about 420,000 compounds went through this assay and about 50,000 (12%) were called active. About 26% were inconclusive and are not listed. The call rests on the fitted dose curve; in most records, active means well fitted inhibition curve with a large enough effect; inconclusive means small, poorly fitted or top-dose-only effect; inactive means flat fitted curve, though single readings scatter. The full list was thinned out, with actives kept by preference.
Test: qHTS for Inhibitors of human tyrosyl-DNA phosphodiesterase 1 (TDP1): qHTS in cells in presence of CPT; further: nearly all actives have a fitted effect of over 55% in size
Conditions: chicken DT40 Tdp1-/-;hTDP1 cells + 20 nM CPT, ATP luminescence, 48 h; series mostly up to 46.2 µM; activity change, negative = growth inhibition: at the top concentration
How it was run: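 Chicken DT40 Tdp1-/- cells complemented with human TDP1, 400 cells/well, exposed to compounds plus 20 nM camptothecin for at least 48 h at 37 C; viability read as ATP content by CellTiter-Glo luminescence.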
On the % scale 0 is the no-effect control and ±100 the full control effect; potency means the concentration at half of the fitted maximal effect.

Row | Compound | activity change, negative = growth inhibition | Potency
1 | COc1ccc(Cc2nc3ccc(C(=O)N4CCC(N(C)C)C4)cc3o2)cc1 (centres undefined) | 11.1% (inactive) | –
2 | CCOC(=O)CSc1nnc(-c2ccc([N+](=O)[O-])cc2)o1 | 0.129% (inactive) | –
3 | COc1ccc(-c2nc(CS(=O)CC(=O)NCc3ccccn3)c(C)o2)cc1 (centres undefined) | – | 18.4 µM (active)
4 | O=C1CC[C@H](O)CCN1[C@H](CSc1ccc(Br)cc1)Cc1ccccc1 | – | 11.2 µM (active) and 14.6 µM (active)
5 | CC(=O)NS(=O)(=O)c1ccc(N/C(N)=N/c2nc(C)cc(C)n2)cc1 | 6.33% (inactive) | –
6 | COc1ccc2[nH]cc(CCNc3ncnc4ccc(-c5ccc(C(=O)N(C)C)cc5)cc34)c2c1 | – | 20.6 µM (active)
7 | CSCCC(Nc1ccc(S(=O)(=O)N2CCOCC2)cc1[N+](=O)[O-])C(=O)OCC(=O)N(C(C)C)C(C)C (centres undefined) | -16.1% (inactive) | –
8 | CCOC(=O)C1=C(CC)Nc2ccccc2N=C1NC(=O)c1cccc(S(=O)(=O)N2CCCC2)c1 | -21.8% (inactive) | –
9 | CCOC(=O)C1=C(O)/C(=C/c2ccc(OCC(=O)Nc3ccc(C)cc3)cc2)N=C1C | -7.04% (inactive) | –
10 | CCOc1ccc(CN2CCCN(C)CC2)cc1 | -17.7% (inactive) | –
11 | Cc1cccc(CCNS(=O)(=O)c2ccc3c(c2)NC(=O)CO3)c1 | -23.9% (inactive) | –
12 | O=C(C1=C[C@H](c2coc3ccccc3c2=O)C[C@H](OCc2ccc(CO)cc2)O1)N1CCOCC1 | -21.8% (inactive) | –
13 | COc1cc2ccccc2cc1C(=O)N1CCOCC1 | -0.501% (inactive) | –
14 | CCOC(=O)N1CCN(S(=O)(=O)c2ccc(Br)cc2)CC1 | 1.25% (inactive) | –
15 | CC(C)=CCN1CCN(CCCc2ccccc2)CC1CCO (centres undefined) | -2.58% (inactive) | –
16 | CC1CCCCN1S(=O)(=O)c1ccc(S(=O)(=O)N(CC(=O)Nc2ccccc2)Cc2cccs2)cc1 (centres undefined) | – | 25.9 µM (active)
17 | CN(C)c1ccc(/C=N/N(Cc2ccccc2)c2ccccc2)cc1 | 5.33% (inactive) | –
18 | Cc1cnc(NC(=O)c2ccc(Cl)nc2)s1 | -19.3% (inactive) | –
19 | Cc1cccc(N2CCN(C(c3ccccc3)c3nnnn3CC3CCCO3)CC2)c1C (centres undefined) | – | 20.6 µM (active)
20 | O=S(=O)(c1cc(Cl)ccc1Cl)N1CCN(Cc2ccco2)CC1 | -18.5% (inactive) | –
21 | CCOc1cc(C(=O)Nc2ccc(S(=O)(=O)Nc3cnc4ccccc4n3)cc2)cc(OCC)c1OCC | -5.96% (inactive) | –
22 | CCOc1ccccc1CNS(=O)(=O)c1cc(-c2cc(C)no2)ccc1C | -8.67% (inactive) | –
23 | COCCN(C(=S)Nc1ccccc1OC)C1CCN(C(C)C)CC1 | 13.3% (inactive) | –
24 | CCc1ccc(NC(=O)CC2C(=O)NCCN2C(=S)Nc2ccccc2)cc1 (centres undefined) | -7.73% (inactive) | –
25 | COc1ccc2c(c1)CCc1cnc(-n3ncc(C(=O)NCCN4CCOCC4)c3C)nc1-2 | 8.01% (inactive) | –
26 | CC1CCN(S(=O)(=O)c2ccc3ncn(CC(=O)N(C)C4CCCCC4)c(=O)c3c2)CC1 | 24.6% (inactive) | –
27 | O=C(CN1CCOCC1)N1CCCc2c1c(=O)oc1ccc(OCc3ccccc3)cc21 | – | 18.4 µM (active)
28 | CN(Cc1ccccc1)S(=O)(=O)c1nnc(NC(=O)c2ccccc2F)s1 | -20.1% (inactive) | –
29 | COc1ccc(Cl)cc1NC(=O)NCC1CCN(Cc2ccccc2F)CC1 | -29.9% (inactive) | –
